In the supplement of paper PMC10849652 one finds log2 fold change data, which are given here for 15 targets.

Targets with a hit are over-represented here; the source holds about 8,800 in all. About 0.5% of all pairs of compound and target were hits.

Common to all, as to assay: log2 fold change, soluble protein after heating vs DMSO (PISA); higher = thermal stabilisation; K562 lysate, 10 uM; active = over 0.2 and 3.5 SD of the protein, either way, in both replicates (recomputed)
Compound in one test: Cc1cn(-c2cc(NC(=O)c3ccc(C)c(Nc4nccc(-c5cccnc5)n4)c3)cc(C(F)(F)F)c2)cn1 [nilotinib]
The method, boiled down:
(§1)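 Dounce homogenisation of K562 pellets in PBS pH 7.4 with 1 mM MgCl2 produced a crude extract, used at 1 mg/mL protein. Exposure to 10 μM compound lasted 30 min, and aliquots were then heated for 3 min across 48°C-58°C, pooled and brought to 0.5% NP-40 at 4°C. The supernatant after 21,000xg for 90 min was quantified by TMTpro 16plex LC-MS/MS with channel sums equalised. Duplicate values are given as log-two fold change in thermal stability relative to solvent controls.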

Compound in test [1]: Cc1nc(Nc2n[nH]c3c2CN(C(=O)N[C@H](CN(C)C)c2ccccc2)C3(C)C)c2sccc2n1
The method, boiled down: as §1

Compound in another test: Cc1nc(Nc2ncc(C(=O)Nc3c(C)cccc3Cl)s2)cc(N2CCN(CCO)CC2)n1 [dasatinib]
The method, boiled down: as §1

Compound in test [2]: Cc1ncc(-c2ccnc(Nc3ccc(S(C)(=O)=O)cc3)n2)n1C(C)C
The method, boiled down: as §1

Compound in test [3]: Cn1cc(-c2ccc3c(c2)CCN3C(=O)Cc2cccc(C(F)(F)F)c2)c2c(N)ncnc21
The method, boiled down:
as §1

Compound in another test: Cn1cc(CNCC2CCN(c3ncc(C(=O)NO)cn3)CC2)c2ccccc21 [quisinostat]
In short, it runs like this: as §1

Compound in the next test: Cn1cncc1[C@@](N)(c1ccc(Cl)cc1)c1ccc2c(c1)c(-c1cccc(Cl)c1)cc(=O)n2C [tipifarnib]
The method, boiled down:
as §1

Compound in test [4]: NC(=O)Nc1cc(-c2cccc(F)c2)sc1C(=O)N[C@H]1CCCNC1
The method, boiled down:
as §1

Compound in test [5]: NC(=O)c1cnc(N[C@@H]2CCCC[C@@H]2N)nc1Nc1cccc(-n2nccn2)c1
The method, boiled down: as §1

Compound in test [6]: NC1(c2ccc(-c3nc4ccn5c(=O)[nH]nc5c4cc3-c3ccccc3)cc2)CCC1
In short, it runs like this: as §1

Chain of UniProt O15067 (O15067 whole entry, looked up): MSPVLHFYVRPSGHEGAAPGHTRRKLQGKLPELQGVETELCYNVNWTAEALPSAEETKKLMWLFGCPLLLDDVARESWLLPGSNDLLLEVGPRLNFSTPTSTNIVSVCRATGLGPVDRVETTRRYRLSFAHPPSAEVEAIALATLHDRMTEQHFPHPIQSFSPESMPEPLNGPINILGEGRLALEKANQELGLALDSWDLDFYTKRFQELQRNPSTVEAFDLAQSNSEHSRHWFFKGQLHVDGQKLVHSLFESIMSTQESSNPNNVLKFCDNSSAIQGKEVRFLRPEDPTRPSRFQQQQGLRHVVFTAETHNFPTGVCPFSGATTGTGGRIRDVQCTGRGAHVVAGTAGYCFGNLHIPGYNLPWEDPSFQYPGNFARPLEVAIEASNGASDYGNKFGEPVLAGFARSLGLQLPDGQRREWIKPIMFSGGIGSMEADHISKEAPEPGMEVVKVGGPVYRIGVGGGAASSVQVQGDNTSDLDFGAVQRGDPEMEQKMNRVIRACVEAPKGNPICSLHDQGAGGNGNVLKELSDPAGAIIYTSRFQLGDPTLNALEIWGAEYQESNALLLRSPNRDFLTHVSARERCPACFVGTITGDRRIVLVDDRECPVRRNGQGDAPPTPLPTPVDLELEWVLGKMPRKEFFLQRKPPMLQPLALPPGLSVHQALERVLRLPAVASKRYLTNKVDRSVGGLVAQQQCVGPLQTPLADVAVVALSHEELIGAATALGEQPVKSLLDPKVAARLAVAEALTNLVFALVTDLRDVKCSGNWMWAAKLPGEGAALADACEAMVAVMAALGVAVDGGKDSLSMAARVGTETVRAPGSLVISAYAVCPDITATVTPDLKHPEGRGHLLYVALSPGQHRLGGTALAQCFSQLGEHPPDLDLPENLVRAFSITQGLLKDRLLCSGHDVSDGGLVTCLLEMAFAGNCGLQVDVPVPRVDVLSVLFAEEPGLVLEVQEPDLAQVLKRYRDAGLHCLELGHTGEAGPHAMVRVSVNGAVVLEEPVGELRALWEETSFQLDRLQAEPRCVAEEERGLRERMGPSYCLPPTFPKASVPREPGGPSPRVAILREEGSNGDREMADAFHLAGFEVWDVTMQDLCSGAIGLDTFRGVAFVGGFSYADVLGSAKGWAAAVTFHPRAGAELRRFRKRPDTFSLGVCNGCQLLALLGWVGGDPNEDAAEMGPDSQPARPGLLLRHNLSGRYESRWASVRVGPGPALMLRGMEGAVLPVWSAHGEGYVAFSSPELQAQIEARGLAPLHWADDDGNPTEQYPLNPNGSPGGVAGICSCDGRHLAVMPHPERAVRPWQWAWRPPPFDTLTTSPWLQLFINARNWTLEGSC
Chain of UniProt Q16816 (Q16816 whole entry, looked up): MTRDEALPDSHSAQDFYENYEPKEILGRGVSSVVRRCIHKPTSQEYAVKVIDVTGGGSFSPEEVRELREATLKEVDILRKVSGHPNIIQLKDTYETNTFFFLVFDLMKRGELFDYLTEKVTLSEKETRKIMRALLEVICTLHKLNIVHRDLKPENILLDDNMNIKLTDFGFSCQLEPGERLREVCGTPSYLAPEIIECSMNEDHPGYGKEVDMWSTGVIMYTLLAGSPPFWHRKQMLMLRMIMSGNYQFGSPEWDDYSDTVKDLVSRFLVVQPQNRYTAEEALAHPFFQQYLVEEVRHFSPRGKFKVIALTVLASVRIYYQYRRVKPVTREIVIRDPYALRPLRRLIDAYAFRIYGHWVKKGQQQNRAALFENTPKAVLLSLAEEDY
Chain of UniProt Q13362 (Q13362 whole entry, looked up): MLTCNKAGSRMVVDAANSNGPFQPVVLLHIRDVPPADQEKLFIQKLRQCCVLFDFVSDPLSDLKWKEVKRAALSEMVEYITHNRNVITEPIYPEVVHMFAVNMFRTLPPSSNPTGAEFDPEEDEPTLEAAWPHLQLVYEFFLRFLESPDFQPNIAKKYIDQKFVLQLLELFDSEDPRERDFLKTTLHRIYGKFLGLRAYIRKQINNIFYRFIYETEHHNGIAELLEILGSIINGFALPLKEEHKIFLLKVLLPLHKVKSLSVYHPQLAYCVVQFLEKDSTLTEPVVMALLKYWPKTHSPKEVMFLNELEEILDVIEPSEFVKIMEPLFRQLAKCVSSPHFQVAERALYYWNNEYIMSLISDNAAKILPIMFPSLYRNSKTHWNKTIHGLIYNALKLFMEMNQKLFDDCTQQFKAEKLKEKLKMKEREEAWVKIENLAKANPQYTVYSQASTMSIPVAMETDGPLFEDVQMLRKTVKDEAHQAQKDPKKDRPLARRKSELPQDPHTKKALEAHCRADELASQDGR
Chain of UniProt O94906 (O94906 whole entry, looked up): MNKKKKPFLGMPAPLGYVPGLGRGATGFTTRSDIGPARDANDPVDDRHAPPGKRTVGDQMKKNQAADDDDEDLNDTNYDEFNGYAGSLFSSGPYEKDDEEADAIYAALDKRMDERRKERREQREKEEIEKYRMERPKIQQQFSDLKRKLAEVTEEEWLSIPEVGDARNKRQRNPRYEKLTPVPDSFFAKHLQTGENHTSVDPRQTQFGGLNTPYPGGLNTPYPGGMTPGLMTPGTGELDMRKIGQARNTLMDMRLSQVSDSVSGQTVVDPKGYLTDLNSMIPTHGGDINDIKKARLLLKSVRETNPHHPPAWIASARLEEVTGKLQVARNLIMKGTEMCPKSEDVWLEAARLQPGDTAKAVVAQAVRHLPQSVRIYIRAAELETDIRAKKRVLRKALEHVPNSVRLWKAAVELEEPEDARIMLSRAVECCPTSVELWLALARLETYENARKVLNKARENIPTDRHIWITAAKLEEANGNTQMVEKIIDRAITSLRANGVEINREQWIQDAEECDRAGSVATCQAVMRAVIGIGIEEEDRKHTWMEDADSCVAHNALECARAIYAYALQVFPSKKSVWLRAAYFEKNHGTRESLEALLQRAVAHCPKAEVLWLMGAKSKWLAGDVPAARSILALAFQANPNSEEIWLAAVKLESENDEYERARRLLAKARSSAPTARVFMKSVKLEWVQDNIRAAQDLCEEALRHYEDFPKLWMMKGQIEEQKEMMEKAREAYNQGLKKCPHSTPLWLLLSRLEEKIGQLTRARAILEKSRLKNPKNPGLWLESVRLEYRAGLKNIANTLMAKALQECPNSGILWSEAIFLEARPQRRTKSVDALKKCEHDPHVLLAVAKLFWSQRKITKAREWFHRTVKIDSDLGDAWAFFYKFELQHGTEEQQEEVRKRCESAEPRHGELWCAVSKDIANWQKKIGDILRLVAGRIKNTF
Chain of UniProt O00408 (O00408 whole entry, looked up): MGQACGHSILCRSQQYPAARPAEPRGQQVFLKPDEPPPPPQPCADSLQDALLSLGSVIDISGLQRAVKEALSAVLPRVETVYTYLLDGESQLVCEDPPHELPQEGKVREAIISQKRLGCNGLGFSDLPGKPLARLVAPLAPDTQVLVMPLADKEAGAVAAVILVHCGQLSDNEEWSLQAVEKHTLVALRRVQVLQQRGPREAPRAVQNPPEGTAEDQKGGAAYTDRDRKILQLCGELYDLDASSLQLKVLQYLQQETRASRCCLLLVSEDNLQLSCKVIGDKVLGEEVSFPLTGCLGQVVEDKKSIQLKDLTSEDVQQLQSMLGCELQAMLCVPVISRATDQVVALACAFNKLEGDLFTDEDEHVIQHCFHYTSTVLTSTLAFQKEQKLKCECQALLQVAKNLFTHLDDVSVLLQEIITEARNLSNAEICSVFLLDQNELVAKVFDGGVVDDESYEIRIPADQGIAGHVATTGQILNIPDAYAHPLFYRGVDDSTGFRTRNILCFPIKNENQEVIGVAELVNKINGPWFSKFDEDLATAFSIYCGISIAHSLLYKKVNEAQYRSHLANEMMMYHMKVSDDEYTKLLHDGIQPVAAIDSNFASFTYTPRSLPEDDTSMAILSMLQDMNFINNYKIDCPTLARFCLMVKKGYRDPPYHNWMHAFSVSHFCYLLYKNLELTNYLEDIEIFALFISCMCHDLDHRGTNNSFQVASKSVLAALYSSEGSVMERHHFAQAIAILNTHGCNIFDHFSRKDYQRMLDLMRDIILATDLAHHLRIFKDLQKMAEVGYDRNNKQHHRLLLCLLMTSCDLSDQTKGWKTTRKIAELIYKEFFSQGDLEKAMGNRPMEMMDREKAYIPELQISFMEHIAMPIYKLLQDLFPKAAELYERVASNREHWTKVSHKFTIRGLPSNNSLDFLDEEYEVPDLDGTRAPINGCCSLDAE
Chain of UniProt Q16512 (Q16512 whole entry, looked up): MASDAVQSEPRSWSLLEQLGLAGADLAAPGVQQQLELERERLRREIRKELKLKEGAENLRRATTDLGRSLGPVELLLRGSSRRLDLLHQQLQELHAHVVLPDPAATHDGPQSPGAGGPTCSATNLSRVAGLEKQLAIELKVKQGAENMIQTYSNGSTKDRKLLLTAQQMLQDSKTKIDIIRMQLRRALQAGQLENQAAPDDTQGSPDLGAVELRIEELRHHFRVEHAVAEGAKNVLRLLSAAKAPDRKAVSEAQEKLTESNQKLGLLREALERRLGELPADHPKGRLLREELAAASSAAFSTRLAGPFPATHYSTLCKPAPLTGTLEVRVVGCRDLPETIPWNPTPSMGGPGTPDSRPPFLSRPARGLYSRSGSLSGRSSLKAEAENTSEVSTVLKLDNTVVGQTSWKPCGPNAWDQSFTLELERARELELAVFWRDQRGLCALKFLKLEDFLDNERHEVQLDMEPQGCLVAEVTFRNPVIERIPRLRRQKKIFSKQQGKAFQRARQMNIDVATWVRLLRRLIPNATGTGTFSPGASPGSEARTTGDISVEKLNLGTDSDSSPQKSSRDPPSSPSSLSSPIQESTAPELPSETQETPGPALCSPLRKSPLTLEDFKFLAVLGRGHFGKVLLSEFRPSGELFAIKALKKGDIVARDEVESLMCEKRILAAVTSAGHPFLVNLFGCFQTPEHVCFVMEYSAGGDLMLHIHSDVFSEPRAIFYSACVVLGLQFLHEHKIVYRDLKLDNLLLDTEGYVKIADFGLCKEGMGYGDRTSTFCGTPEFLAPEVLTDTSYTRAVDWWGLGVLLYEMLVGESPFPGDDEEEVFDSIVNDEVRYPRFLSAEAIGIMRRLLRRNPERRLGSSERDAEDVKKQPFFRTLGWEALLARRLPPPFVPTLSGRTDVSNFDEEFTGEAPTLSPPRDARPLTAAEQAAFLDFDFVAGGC

PRPF6 (UniProt O94906): the log2 fold change with nilotinib is -0.001 (inactive); in [1], 0.021 (inactive); in the test with dasatinib it was -0.036 (inactive); in [2], -0.005 (inactive); in [3] it was 0.026 (inactive); with quisinostat, -0.067 (inactive). Also, the log2 fold change with tipifarnib was 0.008 (inactive); in [4] it was 0.044 (inactive); in test [5] it was 0.022 (inactive); in [6], -0.019 (inactive).
For PHKG1 isoform 2 (UniProt Q16816), the log2 fold change in the test with nilotinib was -0.049 (inactive); in test [1] it was 1.01 (active); with dasatinib it was -0.124 (inactive); in test [2], -0.204 (inactive); in [3], -0.021 (inactive); with quisinostat, -0.151 (inactive). The log2 fold change is -0.007 (inactive) with tipifarnib, 1.31 (active) in [4], 0.043 (inactive) in test [5] and -0.181 (inactive) in test [6].
Consider PPP2R5C isoform 5 (UniProt Q13362), for which the log2 fold change was 0.016 (inactive) with nilotinib; 0.003 (inactive) in test [1]; -0.053 (inactive) with dasatinib; 0.022 (inactive) in test [2]; -0.005 (inactive) in test [3]; 0.016 (inactive) with quisinostat. The log2 fold change in the test with tipifarnib is 0.074 (inactive); in test [4], 0.032 (inactive); in [5], 0.059 (inactive); in test [6], -0.019 (inactive).
For PPCDC (UniProt Q96CD2), the log2 fold change is -0.002 (inactive) with nilotinib; -0.014 (inactive) in test [1]; -0.06 (inactive) in the test with dasatinib; -0.017 (inactive) in [2]; -0.04 (inactive) in [3]; -0.015 (inactive) with quisinostat. Moreover, the log2 fold change in the test with tipifarnib was 0.022 (inactive); in [4], 0.013 (inactive); in test [5], 0 (inactive); in test [6] it was 0.047 (inactive).
In the case of PTGES2 (UniProt Q9H7Z7), the log2 fold change is 0.446 (inactive) with nilotinib; -0.044 (inactive) in test [1]; 0.01 (inactive) in the test with dasatinib; -0.019 (inactive) in [2]; 0.015 (inactive) in test [3]; -0.046 (inactive) with quisinostat. For the same target, the log2 fold change with tipifarnib is -0.057 (inactive); in test [4] it was -0.012 (inactive); in [5], -0.056 (inactive); in [6] it was -0.078 (inactive).
As to PTPN2 (UniProt P17706), the log2 fold change with nilotinib is 0 (inactive); in test [1], 0.026 (inactive); in the test with dasatinib it was -0.026 (inactive); in test [2], -0.041 (inactive); in [3], 0.014 (inactive); with quisinostat it was -0.067 (inactive). Also, the log2 fold change with tipifarnib is -0.001 (inactive); in test [4], 0.025 (inactive); in test [5] it was 0.006 (inactive); in test [6] it was -0.005 (inactive).
As for PKN1 isoform 2 (UniProt Q16512), the log2 fold change with nilotinib was -0.014 (inactive); in [1] it was -0.098 (inactive); with dasatinib, -0.14 (inactive); in [2], -0.002 (inactive); in [3], 0 (inactive); with quisinostat, 0.102 (inactive). Also, the log2 fold change with tipifarnib was 0.009 (inactive); in test [4] it was -0.128 (inactive); in test [5], -0.054 (inactive); in test [6] it was -0.004 (inactive).
In the case of PHOSPHO2 (UniProt Q8TCD6), the log2 fold change in the test with nilotinib was 0.003 (inactive); in test [1], -0.013 (inactive); in the test with dasatinib it was 0.024 (inactive); in test [2], 0.038 (inactive); in [3] it was -0.033 (inactive); in the test with quisinostat, 0.03 (inactive). In addition, the log2 fold change was 0.068 (inactive) with tipifarnib, -0.036 (inactive) in test [4], -0.004 (inactive) in test [5] and 0.013 (inactive) in [6].
In the case of PGGT1B (UniProt P53609), the log2 fold change was 0.01 (inactive) with nilotinib; -0.005 (inactive) in [1]; 0.005 (inactive) with dasatinib; -0.03 (inactive) in test [2]; 0.048 (inactive) in [3]; 0.066 (inactive) with quisinostat. In addition, the log2 fold change with tipifarnib is 0.208 (inactive); in test [4], 0.018 (inactive); in test [5] it was -0.037 (inactive); in test [6], 0.047 (inactive).
For PDE2A (UniProt O00408), the log2 fold change with nilotinib was 0.021 (inactive); in test [1] it was -0.033 (inactive); with dasatinib, 0.042 (inactive); in test [2], -0.008 (inactive); in [3] it was 0.035 (inactive); in the test with quisinostat, 0.026 (inactive). Also, the log2 fold change with tipifarnib is 0.042 (inactive); in test [4] it was 0.006 (inactive); in test [5] it was 0.08 (inactive); in test [6], -0.184 (inactive).
With PTS (UniProt Q03393), the log2 fold change with nilotinib is 0.172 (inactive); in test [1], 0.024 (inactive); with dasatinib, 0 (inactive); in test [2] it was -0.018 (inactive); in [3], 0.082 (inactive); with quisinostat, -0.083 (inactive). Besides, the log2 fold change was 0.112 (inactive) in the test with tipifarnib, 0.126 (inactive) in test [4], 0.006 (inactive) in [5] and -0.077 (inactive) in [6].
Turning to PRKACA (UniProt P17612), the log2 fold change in the test with nilotinib was -0.055 (inactive); in test [1] it was 0.638 (active); with dasatinib, 0.07 (inactive); in [2] it was 0.068 (inactive); in test [3], 0.049 (inactive); with quisinostat, 0.097 (inactive). The log2 fold change with tipifarnib was -0.083 (inactive); in test [4], 0.637 (active); in test [5] it was 0.273 (inactive); in [6], -0.038 (inactive).
In the case of PI4KA (UniProt P42356), the log2 fold change with nilotinib is -0.025 (inactive); in [1], 0.055 (inactive); with dasatinib, -0.098 (inactive); in [2] it was 0.015 (inactive); in [3], 0.043 (inactive); in the test with quisinostat it was -0.076 (inactive). Further, the log2 fold change was -0.031 (inactive) in the test with tipifarnib, 0.041 (inactive) in [4], 0.003 (inactive) in test [5] and 0.019 (inactive) in test [6].
In the case of PDCD6IP (UniProt Q8WUM4), the log2 fold change in the test with nilotinib is 0.059 (inactive); in test [1], -0.045 (inactive); with dasatinib, -0.023 (inactive); in test [2] it was -0.006 (inactive); in test [3], 0.049 (inactive); with quisinostat, 0.001 (inactive). The log2 fold change was 0.06 (inactive) with tipifarnib, 0 (inactive) in test [4], -0.058 (inactive) in [5] and -0.032 (inactive) in test [6].
Regarding PFAS (UniProt O15067), the log2 fold change with nilotinib is 0.015 (inactive); in test [1] it was -0.023 (inactive); in the test with dasatinib, -0.031 (inactive); in test [2], -0.017 (inactive); in test [3], 0.008 (inactive); with quisinostat, -0.037 (inactive). Also, the log2 fold change with tipifarnib is 0.01 (inactive); in test [4] it was 0.01 (inactive); in test [5] it was 0.005 (inactive); in [6], -0.009 (inactive).
